Measurements as given in PubChem BioAssay (NCI).
The panel holds about 79,000 compounds, 15% with a hit somewhere; the sample as a whole holds those more often. The source made the active and inactive calls. Cut-off read from the data, not from the text of the source: active = growth inhibition above about 70%; inactive = the rest.

How the values were obtained:
[1] = NCI Yeast Anticancer Drug Screen. Data for the rad50 strain (AID 155);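 note: 0% = growth of vehicle-only cultures of the same strain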; settings: S. cerevisiae rad50 strain growth inhibition; at 50.0 µM; hits give high values
How it was run: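 Compounds were tested on a yeast strain with an engineered DNA damage repair alteration; the reported value is growth inhibition normalised to vehicle treatment.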

[2] = NCI Yeast Anticancer Drug Screen. Data for the mec2-1 strain (AID 157); settings: S. cerevisiae mec2-1 strain, at 50.0 µM, hits give high values
How it was run: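 Mutant yeast (mec2-1) grown with compound; growth inhibition relative to vehicle control reported.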

[3] = NCI Yeast Anticancer Drug Screen. Data for the sgs1 mgt1 strain (AID 161);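 note: 0% = growth of cultures given vehicle only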; settings: S. cerevisiae sgs1 mgt1 strain, at 50.0 µM, hits give high values
How it was run: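 Growth of a repair-deficient yeast mutant was monitored after compound treatment and expressed as inhibition relative to vehicle-treated cultures.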

[4] = NCI Yeast Anticancer Drug Screen. Data for the cln2 rad14 strain (AID 165);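 note: 0% = growth equal to vehicle treated cultures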; settings: S. cerevisiae cln2 rad14 strain, at 50.0 µM, hits give high values
How it was run: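 Readout is yeast growth inhibition versus vehicle-treated controls, using a strain with cln2 and rad14 alterations exposed to compound.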

[5] = NCI Yeast Anticancer Drug Screen. Data for the bub3 strain (AID 167); settings: S. cerevisiae bub3 mutant strain, at 50.0 µM, hits give high values
How it was run: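 Growth of a checkpoint-deficient yeast mutant is measured after compound exposure. Values represent inhibition relative to vehicle.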

[6] = NCI Yeast Anticancer Drug Screen. Data for the mlh1 rad18 strain (AID 175); settings: S. cerevisiae mlh1 rad18 strain growth inhibition; at 50.0 µM; hits give high values
How it was run: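 Genetically defined yeast (DNA repair-deficient) exposed to compounds; growth inhibition determined relative to vehicle.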

Measured: growth inhibition

c1ccc2sc(SCSc3nc4ccccc4s3)nc2c1
inactive: [1] 2.65% | [2] -31.9% | [3] -18.1% | [4] -13.7% | [5] -1.05% | [6] -30.9%

COC(=O)c1c2c(cc3c1CC1(Cc4ccccc4C1=O)C3)CCC2 (configuration not stated)
inactive: [1] -23.2% | [2] 5.2% | [3] 14.2% | [4] -17.1% | [5] 9.4% | [6] -39.9%

COc1ccc(C(=O)C(C)(c2nc3n(c2O)C(=N)N=N3)c2nc3n(c2O)C(=N)N=N3)cc1 (configuration not stated)
inactive: [1] -8.8% | [2] 4.45% | [3] 0.75% | [4] -8.85% | [5] 5.8% | [6] -7.95%

Cc1ccc(N2C(=O)CSC2=S)cc1F
inactive: [1] 1.55% | [2] 6.55% | [3] 47.4% | [4] 8.15% | [5] 5.6% | [6] 10.7%

CCOc1ccccc1NC(=O)CC1Sc2ccccc2NC1=O (configuration not stated)
inactive: [1] 24.5% | [2] -14.7% | [3] 15.3% | [4] 2.55% | [5] 3.85% | [6] 21.5%

CSc1cc(C)c(C#N)c(SC)n1
inactive: [1] -32.6% | [2] -32.1% | [3] -12.9% | [4] -5.7% | [5] 0.05% | [6] -12.4%

O=S(=O)(Nc1ccnn1-c1ccccc1)c1ccc(NC(=S)Nc2ccccc2)cc1
inactive: [1] 34.1% | [2] 38.5% | [3] 46% | [4] 27.7% | [5] 56.4% | [6] 65.5%

Nc1c(-c2nc3ccccc3[nH]2)sc(=S)n1-c1ccc(Cl)cc1
inactive: [1] -11.6% | [2] -30.7% | [3] 2.75% | [4] 8.9% | [5] 7.8% | [6] -6.5%

COc1c(Cl)c(Cl)c([N+](=O)[O-])c(Cl)c1Cl
inactive: [1] 40.4% | [2] 30.1% | [3] 35.5% | [4] 7.65% | [5] 37.9% | [6] 33.2%

CC1(C)[C@H](C(=O)O)CC[C@]1(C)C(=O)O
inactive: [1] 9.9% | [2] -13.1% | [3] 1.05% | [4] 19.2% | [5] -0.7% | [6] 11.4%

CN(C)C(=O)C(NCCO)c1ccccc1 (configuration not stated)
inactive: [1] -12.6% | [2] -20.4% | [3] -11.2% | [4] -27.8% | [5] 14% | [6] 0.3%

COC1/C=C/OC2(C)Oc3c(C)c(O)c4c(O)c(c(/C=N/N5CC(C)N(C(=O)c6ccccc6)C(C)C5)c(O)c4c3C2=O)NC(=O)C(C)=C/C=C/C(C)C(O)C(C)C(O)C(C)C(OC(C)=O)C1C (configuration not stated)
inactive: [1] -5.8% | [2] -13.6% | [3] -23.8% | [4] 24.6% | [5] 25.2% | [6] 5.45%

COc1cccc(CSCC(=O)O)c1
inactive: [1] -9.3% | [2] -26.5% | [3] -44.2% | [4] 7.25% | [5] -17.6% | [6] -1.6%

O=c1[nH]c2cc([N+](=O)[O-])ccc2nc1/C(=N/Nc1ccccc1)C(O)c1ccc(Cl)cc1Cl (configuration not stated)
inactive: [1] 41% | [2] 3.6% | [3] -11.6% | [4] -20.2% | [5] -7.3% | [6] 34.7%

Cc1ccc(S(=O)(=O)N(c2c(F)cc(C#N)cc2F)S(=O)(=O)c2ccc(C)cc2)cc1
inactive: [1] 51.7% | [2] 6.35% | [3] 32.8% | [4] 30.1% | [5] 2.6% | [6] 31.6%

COc1[nH]c2ccccc2c1C=O
inactive: [1] 45.1% | [2] 30.6% | [3] 22.3% | [4] 17.1% | [5] 11% | [6] 24.1%

NC(=O)c1ccccc1C(=O)c1ccccc1
inactive: [1] -35% | [2] 1.85% | [3] -8.6% | [4] -20.1% | [5] -27.1% | [6] -10.3%

COc1cc(/C=C/C(=O)O)cc(OC)c1O
inactive: [1] 5.65% | [2] -5.05% | [3] -22.9% | [4] 23.1% | [5] 10.8% | [6] 16.5%

NC(Cc1c[nH]c2ccc(F)cc12)C(=O)O (configuration not stated)
inactive: [1] -4.35% | [2] -17.5% | [3] -29.8% | [4] -37% | [5] -14.4% | [6] 4.15%

CC(C)(C)c1nc2c(o1)C(=Nc1ccc(F)cc1)c1ccccc1C2=O
inactive: [1] 8.6% | [2] 3.15% | [3] 14.7% | [4] 38.1% | [5] 0.65% | [6] -2.5%

O=C(O)c1ccc(O)c([N+](=O)[O-])c1
inactive: [1] 8.2% | [2] -33.5% | [3] 6.5% | [4] 9% | [5] 6.85% | [6] 27.2%

Cc1nc(N)[nH]c(=O)c1CCCN=Cc1ccccc1
active: [5] 92.2%
inactive: [1] 8.5% | [2] 56.5% | [3] 2.8% | [4] 18.5% | [6] 51.1%

CNC(=O)OCc1c(COC(=O)NC)c2n(c1C)CSC2
inactive: [1] 4.95% | [2] -14.4% | [3] -11.3% | [4] -7.9% | [5] -5.45% | [6] 2%

C=CCOC(=O)OCCOC(=O)OCC=C
inactive: [1] 6.4% | [2] -4.7% | [3] -2.05% | [4] -1.55% | [5] 24.1% | [6] -1.55%

CCOS(=O)(=O)c1ccc(F)c([N+](=O)[O-])c1
inactive: [1] 7.3% | [2] 5.6% | [3] -1.9% | [4] -47% | [5] 2.65% | [6] -2.1%

COC(=O)Cc1ccccc1-n1nccc1S(C)=O (configuration not stated)
inactive: [1] 10.2% | [2] -5.05% | [3] 14.3% | [4] -7.65% | [5] 8.6% | [6] 7.45%

CC(=O)OCC1OC(n2c(Br)nc3c(N)ncnc32)C(O)C1O (configuration not stated)
inactive: [1] -3.35% | [2] -4.5% | [3] -16.4% | [4] -12.2% | [5] -0.7% | [6] -29.4%

CSc1ccccc1N.[Cl][Cu][Cl]
inactive: [1] 28.8% | [2] 19.4% | [3] -2% | [4] 14.8% | [5] 28.1% | [6] 28.4%

COc1ccc(/C=C2/CSC/C(=C/c3ccc(OC)c(OC)c3)C2=O)cc1OC
inactive: [1] -16.2% | [2] 11.7% | [3] 6.8% | [4] -40.8% | [5] 10.2% | [6] -1.35%

O=S1OC(c2ccccc2)(c2ccccc2)C(c2ccccc2)(c2ccccc2)O1
inactive: [1] -29.9% | [2] -16.6% | [3] 2.2% | [4] 11.6% | [5] -13.2% | [6] -17.4%

CCCc1c(C)[nH]c2ccccc12
inactive: [1] 15.1% | [2] -33.3% | [3] 5.7% | [4] 24.8% | [5] -16.9% | [6] 9%

CC(=O)NC(c1ccc(Cl)cc1)(c1ccc(Cl)cc1)C(Cl)(Cl)Cl
inactive: [1] -18.6% | [2] -35% | [3] -7.4% | [4] 8.5% | [5] 10.4% | [6] -3.25%

CS(=O)(=O)OCCC(COS(C)(=O)=O)NC(=O)c1ccccc1 (configuration not stated)
inactive: [1] -3.75% | [2] -8.95% | [3] -2.85% | [4] -18.1% | [5] -10.3% | [6] -4.95%

N#CCCN(c1ccc(C=Nc2ccccc2Cl)cc1)S(=O)(=O)c1ccccc1
inactive: [1] -18.1% | [2] -9.8% | [3] -13.7% | [4] 4.25% | [5] -6.5% | [6] 16.2%

NCC1CC1
inactive: [1] 19.1% | [2] -2.25% | [3] 9.75% | [4] 8.65% | [5] -11.8% | [6] 14.7%

CN(C)c1nc(=NCc2ccncc2)ss1
inactive: [1] -38.2% | [2] 8.45% | [3] 2% | [4] -45.4% | [5] 5.85% | [6] -16.8%

NC(CCC(=O)OCCn1c2ccccc2c2ccccc21)C(=O)O (configuration not stated)
inactive: [1] -1.9% | [2] -2.4% | [3] 3.3% | [4] -2.1% | [5] 18.1% | [6] 3.95%
